A selection: hits, their analogues and other compounds. The true share with any hit is near 31%.
CYP2C9 activ – CYP2C9 (human) activation | 96,000 compounds, 1.4% hits | recombinant CYP2C9, luciferin-H conversion, luminescence; active compounds read high; factor 1 = untreated enzyme, 0 = blocked | activation factor at 5 µM;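 active = activation factor of 2 or more for CYP2C9 at a 5 µM dose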;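 also: 0 = sulfaphenazole-blocked wells and 1 = vehicle-only wells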
CYP2C19 act – cytochrome P450 2C19 (human) activation; recombinant CYP2C19, luciferin-H EGE luminescence; active compounds read high; 0 = fully inhibited enzyme, 1 = untreated enzyme; P33261; activation factor at 5 µM; AID 1025; 96,000 tested, under 10 active;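 active = activation factor of at least 2 at 5 µM in the primary screen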;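 also: 0 = wells with 2.5 mM tranylcypromine and 1 = vehicle-only wells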
Target sequence (P33261 whole entry, looked up): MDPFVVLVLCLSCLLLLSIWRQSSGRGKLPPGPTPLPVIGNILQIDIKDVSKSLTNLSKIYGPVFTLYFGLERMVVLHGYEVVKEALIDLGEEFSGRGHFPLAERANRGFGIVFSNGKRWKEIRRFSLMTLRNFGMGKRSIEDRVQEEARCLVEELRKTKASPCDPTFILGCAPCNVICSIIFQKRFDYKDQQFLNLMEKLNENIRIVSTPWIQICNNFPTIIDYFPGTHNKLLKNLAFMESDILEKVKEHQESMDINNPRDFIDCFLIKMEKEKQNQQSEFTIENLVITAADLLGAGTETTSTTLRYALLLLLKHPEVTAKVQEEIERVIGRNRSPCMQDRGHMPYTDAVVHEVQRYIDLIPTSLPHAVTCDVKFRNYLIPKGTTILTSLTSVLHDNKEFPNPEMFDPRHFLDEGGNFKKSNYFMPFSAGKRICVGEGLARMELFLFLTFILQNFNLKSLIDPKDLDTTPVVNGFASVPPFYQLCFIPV
CYP2C9 inh – blocks human cytochrome P450 2C9 | 96,000 compounds, 20% hits | CYP2C9 Supersomes, luciferin-H conversion, luminescence | AID 777 | P11712 | inhibition, % at 5 µM;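 active = blocking of liver enzyme CYP2C9 beyond about 50% at 5 µM, limit read from the data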
CYP2C19 inhib – human CYP2C19 inhibition; P33261; CYP2C19 Supersomes, luciferin-H EGE luminescence, 30 min; inhibition, % at 5 µM; 96,000 compounds, 21% hits;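 active = CYP2C19 inhibition above a set limit at 5 µM in the primary screen, cut at about 50% in these data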;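 also: plate controls were negative control wells for no effect and 2.5 mM tranylcypromine positive control for full effect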
Active calls of the source: *.

SMILES | CYP2C9 activ | CYP2C19 act | CYP2C9 inh | CYP2C19 inhib
COc1cc(OC)cc(C(=O)N[C@H](C(=O)NC23CC4CC(CC(C4)C2)C3)C(C)C)c1 | 0.6 | 0.5 | 44 | 46
C/C(=N\N=C(/N)SC1CC(=O)N(c2ccc(Cl)cc2)C1=O)c1cccs1 (stereo not given) | 1.3 | 0.9 | -29 | 14
O=C(CN1CCC(n2nnc3cc(F)ccc32)CC1)NC1CCCCC1 | 0.4 | 0.4 | 60* | 58*
COc1cccc(C2C(C#N)=C(N)OC(C(C)(C)C)=C2C#N)c1 (stereo not given) | 0.1 | 0.2 | 94* | 85*
COC(=O)CSc1nc2c(c(-c3ccco3)c1C#N)CCCC2 | 1.3 | 0.9 | -30 | 11
COC(=O)c1nn(-c2ccccc2)c(=O)cc1Oc1ccc(Cl)cc1 | 0.9 | 0.8 | 8 | 24
Cc1ccc(OCC(=O)Nc2ccc(F)cc2)cc1 | 0.6 | 0.4 | 36 | 57*
S=c1[nH]ncn1/N=C/c1cccc(Oc2ccccc2)c1 | 0.5 | 0.4 | 50 | 61*
CCOc1ccc(-c2nc(C#N)c(NC3CC3)o2)cc1 | 0.8 | 0.3 | 25 | 69*
COc1cccc(-n2c(SCC(=O)OC(C)C)nnc2-c2cccnc2)c1 | 1 | 1 | 2 | 5
CC1(C)NC(=O)N(CCCCOc2ccc(Br)cc2Cl)C1=O | 0.3 | 0 | 66* | 99*
Cc1ccccc1NC(=S)NNc1ncc(C(F)(F)F)cc1Cl | 1.2 | 0.2 | -17 | 77*
C=CCc1c(C)nc(C)nc1N/N=C/c1ccccc1O | 0.6 | 0.7 | 40 | 29
O=P(O)(O)c1ccccc1OCc1ccccc1 | 1 | 1 | 2 | 2
C/C(=N\O)c1c(C)c2ccccc2n1C | 1.3 | 0.9 | -34 | 10
O=C(CSc1nccc2ccccc12)N1CCN(c2ccccn2)CC1 | 1.5 | 0.3 | -46 | 66*
COc1cc(C)nc(OCCNS(=O)(=O)c2cc(C)ccc2C)n1 | 1.9 | 0.2 | -87 | 82*
CC(C)c1nc2sc3c(NCc4ccccc4)ncnc3c2c2c1COC(C)(C)C2 | 1 | 1.1 | -4 | -10
Nc1nc2n(n1)C(c1ccco1)CC(c1ccc(F)cc1)N2 (stereo not given) | 1.1 | 0.9 | -7 | 9
O=C(CSc1nnnn1-c1cccc2c1CCCC2)N1CCOCC1 | 2.2* | 0.8 | -119 | 20
O=C(Nc1ccccc1)NC1(C(=O)NCCCN2CCOCC2)CCCCC1 | 1 | 1 | 1 | 0
CCOc1cc(/C=N/NC(=O)CN2CCCCC2)ccc1OCc1ccccc1 | 0.9 | 1 | 8 | -2
CC1(C)CC(=O)c2cnn(-c3nc4ccccc4[nH]3)c2C1 | 0.4 | 0.2 | 56* | 80*
CCOC(=O)CSc1nc(NCc2ccco2)c2ccccc2n1 | 0.6 | 0.6 | 38 | 36
CCCS(=O)(=O)c1c(S(=O)(=O)CCC)c2c(N)cccn2c1C(=O)c1ccccc1 | 0.3 | 0.6 | 75* | 40
SMILES | CYP2C9 activ | CYP2C19 act | CYP2C9 inh | CYP2C19 inhib
Cc1ccc2[nH]cc(CCNC(=O)Nc3ccccc3)c2c1 | 0.5 | 0 | 54* | 97*
O=C(NCc1ccncc1)C12CC3CC(CC(C3)C1)C2 | 0.5 | 0.5 | 49 | 52*
O=C(CSc1nccn1Cc1ccccc1)NCc1ccccc1 | 0.4 | 0.1 | 56* | 89*
Cc1ccc2nc(SCc3nnc(-c4ccccc4)o3)[nH]c2c1 | 0.5 | 0.7 | 51* | 30
CCN(CC(=O)NCc1ccc(F)cc1)CC(O)COCc1cccc(OC)c1 (stereo not given) | 0.3 | 0.3 | 67* | 67*
CCN(C(=O)Cn1c(=O)oc2ccccc21)C1CCS(=O)(=O)C1 (stereo not given) | 0.9 | 1.1 | 6 | -10
COC(=O)c1ccc(-c2ccco2)n1Cc1ccccc1Cl | 0.4 | 0.8 | 63* | 16
COC(=O)c1ccccc1NC(=O)c1cc(-c2ccc(O)cc2)on1 | 1.6 | 1.1 | -59 | -8
CC1(c2ccccc2)CC(c2ccccc2)=Nc2nonc2N1 (stereo not given) | 0.5 | 0.1 | 52* | 94*
CSc1nnc2c3ccccc3n(CCc3ccccc3)c2n1 | 0.9 | 0.4 | 9 | 61*
O=C(Oc1cc(-c2ccccc2)no1)c1ccc(F)cc1 | 1.1 | 1.2 | -10 | -16
COc1cccc(NC(=O)CNC(=O)c2ccccc2)c1 | 0.5 | 0.5 | 46 | 50*
Cc1cc(C)c(NC(=O)c2cc3c(nc4sccn43)s2)c(C)c1 | 0.6 | 0.6 | 35 | 37
Cn1c(=O)c2c(nc(CN3CCN(c4ccccc4)CC3)n2Cc2c(F)cccc2Cl)n(C)c1=O | 0.7 | 0.7 | 29 | 27
CNS(=O)(=O)c1cc(OC)ccc1OC | 0.9 | 0.9 | 12 | 8
CCOC(=O)N1CCN(c2cc(N3CCN(CC)CC3)c(F)cc2[N+](=O)[O-])CC1C (stereo not given) | 0.7 | 0.8 | 34 | 23
N#CC1=C(N)Oc2n[nH]c(-c3ccc(F)cc3)c2C1c1cccc(OC(=O)N2CCOCC2)c1 (stereo not given) | 0.6 | 0.8 | 45 | 22
O=C(NCc1ccc(Cl)cc1)c1ccc(Cl)cc1[N+](=O)[O-] | 1.2 | 0.7 | -24 | 27
COc1ccc(Cc2ccc(OC)c(N)c2)cc1N | 1.1 | 0.3 | -6 | 66*
Cc1cnn(-c2cc(N/N=C/c3ccccc3)ncn2)c1 | 0.8 | 1.2 | 15 | -15
Cc1ccc(C(=O)NCCSc2ccc(Cl)cc2)cc1S(=O)(=O)Nc1ccccc1 | 0.5 | 0.6 | 52* | 39
Clc1ccc(OCCSCc2nc3ccccc3[nH]2)cc1 | 0.4 | 0.4 | 57* | 64*
Cc1ccc(C(=O)COC(=O)c2ccccc2N2C(=O)C3C4CCC(C4)C3C2=O)cc1C (stereo not given) | 1 | 1.1 | -1 | -12
O=C(NCCc1c[nH]c2ccccc12)C(F)(F)F | 1 | 0.7 | 3 | 30
Nc1ncc2c(n1)CC(c1ccco1)CC2=O (stereo not given) | 1 | 0.9 | -2 | 11
O=C(N1CCOCC1)N1CCN(Cc2ccccc2)CC1 | 1.1 | 0.2 | -10 | 82*
CC(=O)N1CCc2cc(S(=O)(=O)NCCC(=O)NC3CCCc4ccccc43)ccc21 (stereo not given) | 0.8 | 0.9 | 17 | 9
Cc1ccnc(NC(=O)CCC2COc3ccccc3O2)c1 (stereo not given) | 0.5 | 0.2 | 55* | 82*
Cc1cc(S(=O)(=O)NCC(C)C)ccc1OCC(=O)N1CCOCC1 | 1.1 | 1.1 | -13 | -13
CC(C)CC(=O)Nc1cccc(C(=O)Nc2ccccc2C(=O)O)c1 | 0.3 | 0.9 | 74* | 7
